Bioassay records deposited in PubChem BioAssay by The Scripps Research Institute Molecular Screening Center.
DAX1 inh-1: inhibitors of human orphan nuclear receptor DAX1 (NR0B1) | P51843 | HEK293 Gal4-DAX1 luciferase reporter, luminescence | inhibition, % at 6.75 µM | 340,000 tested, 0.99% active | AID 504766;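 active = inhibition above the mean over all tested compounds plus 3 SD, cut at about 4.2% in these data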;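 also: 0% = DAX1-transfected cells with DMSO and 100% = empty-vector control cells with DMSO; inhibition shows as a rise in luminescence from relieved DAX1 repression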
Target sequence (P51843 207-470 limits assumed): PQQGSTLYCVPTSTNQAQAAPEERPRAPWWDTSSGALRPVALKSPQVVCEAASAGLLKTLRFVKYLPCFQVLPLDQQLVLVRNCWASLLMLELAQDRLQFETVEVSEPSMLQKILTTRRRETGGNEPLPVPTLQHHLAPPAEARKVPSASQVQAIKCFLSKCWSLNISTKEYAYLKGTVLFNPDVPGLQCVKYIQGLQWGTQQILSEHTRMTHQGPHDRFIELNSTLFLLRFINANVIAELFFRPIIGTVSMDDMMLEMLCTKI
hcDAF-12 act: H. contortus DAF-12 activation, primary screen. HEK293 hcDAF-12 lit1-tk-luc reporter, luminescence; 0% DMSO, 100% Δ7-dafachronic acid. activation, % at 6.8 µM. 370,000 tested, 1.4% active. AID 652067;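 active = activation above the mean of all tested compounds plus 3 SD, cut at about 5.5% in these data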;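 also: 100% = response to 3 µM Δ7-dafachronic acid high control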
hgDAF12 agonist: activates the H. glycines DAF-12 receptor ligand-binding domain. HEK293 GAL4-hgDAF12 UAS-luciferase reporter, agonist luminescence; normalized to butyrate control. activation, % at 6.8 µM. 370,000 tested, 1.8% active. AID 687014;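 active = activation above a cutoff set at the mean of all screened compounds plus 3 SD, cut at about 10% in these data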;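 also: 0% = DMSO wells and 100% = sodium butyrate wells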
ssDAF12 agonist: S. stercoralis DAF-12 activation, primary screen. HEK293 ssDAF-12/GRIP1 lit1-tk-luc reporter, luminescence; % of 3 µM dafachronic acid response. activation, % at 6.8 µM. 370,000 tested, 1% active;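 active = activation above the mean over all tested compounds plus 3 SD, cut at about 0.9% in these data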;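 also: 0% = DMSO-only wells and 100% = 3 µM delta7-dafachronic acid wells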
DAX1 inh-2: blocks DAX1 repression of SF-1 activated StAR promoter; inhibition, % at 6.8 µM; HEK293T StAR-luciferase reporter, SF-1/DAX-1 repression relief; 370,000 tested, 1.1% active;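 active = inhibition above the mean over all tested compounds plus 3 SD, cut at about 3.6% in these data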;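 also: 0% = DAX-1 cells with DMSO and 100% = cells lacking DAX-1 with DMSO; higher inhibition means more luminescence from relief of DAX-1 repression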
LXR ag: LXR-beta agonism as hcDAF-12 counter-screen; shares compounds with hcDAF-12 act; HEK293 Gal4-LXR tk-luc reporter, luminescence, 24 h; normalized: DMSO 0%, positive control 100%; activation, % at 6.8 µM; 3,400 tested, under 10 active;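 active = mean percent activation of the reporter above a cutoff set as the average over tested compounds plus their standard deviation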
hcDAF12 ag: hcDAF-12 agonism, confirmation assay. shares compounds with hcDAF-12 act. HEK293 hcDAF-12 lit1-tk-luc reporter, luminescence; % of Δ7-dafachronic acid response. activation, % at 6.8 µM. 3,400 tested, 61% active. AID 743032;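 active = mean activation across triplicate tests above the threshold derived from the earlier primary screen, cut at about 5.5% in these data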;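 also: 0% = DMSO only wells and 100% = 3 µM Δ7-dafachronic acid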
hgDAF12 conf: confirmation of H. glycines DAF-12 agonists; shares compounds with hgDAF12 agonist; HEK293 GAL4-hgDAF12 luciferase reporter, agonist mode; percent of butyrate response; activation, % at 6.8 µM; 3,300 tested, 80% active;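 active = mean activation over triplicate wells above the hit cutoff derived from the earlier primary screen, cut at about 11% in these data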;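 also: 0% = DMSO low control and 100% = 2 mM sodium butyrate high control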
LXRb DAF12 ctr: LXR-beta agonism as DAF-12 counter-screen. shares compounds with hgDAF12 agonist. HEK293 Gal4-LXR luciferase reporter, 24 h. activation, % at 6.8 µM. 3,300 tested, under 10 active;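 active = mean activation of the triplicate above a set limit carried over from the primary screen, none filed active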
An asterisk follows results filed as active; / = no result shown. Shown are actives, neighbours in structure and some others; about 4.1% of the full set was active somewhere.

SMILES	DAX1 inh-1	hcDAF-12 act	hgDAF12 agonist	ssDAF12 agonist	DAX1 inh-2	LXR ag	hcDAF12 ag	hgDAF12 conf	LXRb DAF12 ctr
CN(C)C=NC(=O)c1cc(C(=O)c2ccc(C(C)(C)C)cc2)c[nH]1	1	5	14*	-1	4.4*	/	/	16*	1
Cc1cccc(NC(=O)[C@H](NC(=O)[C@@H]2Cc3ccccc3CN2)c2ccccc2)c1	0	4	1	-1	0	/	/	/	/
O=C(CNC(=O)c1ccco1)Nc1ccc(F)c(Cl)c1	-1	-2	-2	-1	0	/	/	/	/
c1ccc(Nc2nc3ccccc3o2)cc1	2	8.1*	14*	0.9*	3	1	8.3*	21*	1
Cc1ccc(N2Cc3ccccc3C2=O)cc1	5.4*	12*	16*	1.5*	2	2	8.8*	17*	1
O=C(Nc1ccc2ccccc2c1)c1onc2c1CCCC2	1	12*	14*	1.4*	3	2	6.4*	21*	1
Cc1ccc(C2NC(=O)c3n[nH]c(C(C)C)c32)cc1 (stereo unspecified)	/	0	-1	-1	0	/	/	/	/
O=C(COc1ccc2ccccc2c1)Nc1nccs1	-1	6.7*	19*	0	3.6*	2	7.2*	18*	1
CN(CCc1ccccn1)C(=O)[C@@H](Cc1ccccc1)NC(=O)[C@H]1O[C@@H](n2ccc(=O)[nH]c2=O)[C@H](O)[C@@H]1O	/	-2	1	-2	-1	/	/	/	/
CCC(=O)c1ccc(OC(C)C(=O)NC2(C#N)CCCCC2)cc1 (stereo unspecified)	0	1	-2	0	0	/	/	/	/
CN(C)S(=O)(=O)c1cccc(C(=O)Nc2ccc3c(c2)CCC3)c1	2	6.9*	22*	1	2	1	7.4*	19*	1
Cc1ccc(-c2csc(NC(=O)/C=C/c3ccco3)c2C(=O)O)cc1	1	11*	14*	0	3	1	6.0*	11*	1
Cc1ccc2nc(SCn3nnc4ccccc4c3=O)[nH]c2c1	4	9.8*	24*	1.8*	4.1*	1	10*	16*	1
CC(C)c1ccc(NC(=O)CSc2n[nH]c(=O)n2C2CC2)cc1	1	-1	-1	-1	-3	/	/	/	/
CCOc1ccc(-c2c(=O)n(O)c3ccccc3[n+]2[O-])cc1	1	7.8*	21*	0	3	0	3	41*	1
COC[C@H]1CCCN1c1cccc2c1S(=O)(=O)N1CC[C@@H](C1)O2	/	0	0	-1	-1	/	/	/	/
COc1ccc2c(c1)CCc1c-2n[nH]c1C(=O)NCCC(C)C	2	6.8*	15*	0	4.0*	1	4	17*	1
Cc1ccc(-n2nc3c(c2NC(=O)c2ccccc2)CS(=O)(=O)C3)cc1C	1	-1	2	-1	0	/	/	/	/
CCc1ccc(N2C(=O)CC(N3CCN(c4ccccn4)CC3)C2=O)cc1 (stereo unspecified)	3	-2	0	-2	0	/	/	/	/
Cc1ccc(NC(=O)N2CCc3ccccc32)cc1	-1	10*	15*	1.1*	3.7*	2	11*	23*	1
Cc1occc1C(=O)N/N=C/c1ccc(-c2ccccc2)cc1	0	7.9*	19*	1.1*	3	2	5	21*	1
CN(C)c1ccc(/C=C/c2nnnn2-c2ccccc2)cc1	4	11*	17*	0	3	1	6.1*	22*	1
O=C1CC(N2CCOCC2)=NC(=O)N1c1ccc(Br)cc1	/	0	-2	-1	1	/	/	/	/
COC(=O)C1=C(C)N(C)C(=NCC2CC2)NC1c1ccc(Cl)cc1 (stereo unspecified)	/	-1	5	-1	0	/	/	/	/
CCCCNC(=O)NS(=O)(=O)c1ccc(NC(=O)CSc2ncnc3scc(-c4ccc(C)cc4)c23)cc1	/	3	4	0	0	/	/	/	/
SMILES	DAX1 inh-1	hcDAF-12 act	hgDAF12 agonist	ssDAF12 agonist	DAX1 inh-2	LXR ag	hcDAF12 ag	hgDAF12 conf	LXRb DAF12 ctr
Cc1ccc(-c2cn(-c3ccccc3)c(SCC(=O)NC3CCS(=O)(=O)C3)n2)cc1C (stereo unspecified)	1	8.4*	17*	0	2	1	4	7	1
CC(=O)Nc1ccc(NC(=O)CSc2nnc(NC(=O)c3ccccc3F)s2)cc1	1	7.1*	17*	0	3	1	7.2*	13*	0
Cc1ccc(-c2cc(-c3cccc(F)c3)n[nH]2)c(O)c1	5.0*	13*	14*	2.5*	4.2*	1	7.6*	17*	1
C[C@@H]1ON(C)[C@H]2C[C@H]3c4[nH]c5c(-c6ccc(F)cc6)cccc5c4CCN3C(=O)[C@@H]12	/	1	2	0	1	/	/	/	/
COc1cc([N+](=O)[O-])ccc1NC(=O)Nc1ccc2c(c1)OCCO2	0	-3	1	-2	0	/	/	/	/
CCOC(=O)C1=CCN(S(=O)(=O)c2ccccc2F)C1c1ccc(Br)cc1 (stereo unspecified)	/	0	1	-1	-1	/	/	/	/
CC(C)C[C@H](NC(=O)c1ccccc1)C(=O)N1CCC[C@H]1C(=O)NCc1ccccc1	/	-1	0	0	-1	/	/	/	/
CN1C(=O)[C@@](O)(c2cn(C)c3ccccc23)c2cc(F)ccc21	/	0	-2	0	0	/	/	/	/
COc1cccc(C(=O)Cn2c(=N)n(C)c3ccccc32)c1	-1	18*	17*	3.2*	3	2	17*	20*	1
COc1ccc(C)cc1NC(=O)C1CC1c1ccccc1 (stereo unspecified)	4	-1	5	-2	0	/	/	/	/
CCC[C@H]1[C@@H](OC(=O)NC2CCC2)CC[C@@]23CCCN2C(=O)CCC[C@@H]13	/	0	0	-1	/	/	/	/	/
COc1ccc(S(=O)(=O)Nc2ccccc2OC)cc1NC(=O)c1cc2ccccc2oc1=O	2	7.7*	14*	0.9*	3	1	4	10	0
Fc1cccc(/C=N/Nc2nncc3ccccc23)c1	-1	12*	21*	1.5*	3	2	14*	23*	1
COc1ccc2oc(C(=O)c3ccccc3)c(N)c2c1	/	7.4*	15*	1	4	2	6.7*	20*	1
O=C(NN1CCOCC1)c1cc(Cl)ccc1Cl	1	-1	1	0	-1	/	/	/	/
Cc1nn(-c2nc3ccccc3s2)c(N)c1-c1ccccc1	4	15*	19*	0	4.5*	1	5	18*	1
